Assay outcomes from PubChem.
Sfp PPTase inh – inhibitors of Bacillus subtilis Sfp phosphopantetheinyl transferase | Q9F4F7 | Biochemical Sfp PPTase activity, qHTS | Potency, µM, inactives show largest response in the series, negative = inhibition, usual class: inhibitors | hit rate 3.5% among 310,000 | AID 1490;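 note: the enzyme is Sfp with the accession as filed and its product quenches rhodamine fluorescence; 0% = enzyme reaction without inhibitor and -100% = no enzyme wells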
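Sfp 15 nM + cpd, 15 min RT; start w/ rhodamine-CoA 5 uM, BHQ-2-YbbR 12.5 uM (final); 50 mM Hepes pH 7.6, 10 mM MgCl2, 0.01% NP-40, 0.01% BSA; read 525/598 nm at 0 and 30 min.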
PLK1 PBD inh – PLK1 (human) polo-box domain binding inhibition; hit rate 2.8% among 360,000; Potency, µM, inactives show max response, negative = inhibition, most hits filed as inhibitors; P53350; Plk1 PBD binding of FITC phosphopeptide, fluorescence polarization; note: series mostly up to about 57 µM; nearly all actives have a fitted effect of over 65% in size
Tau fluor counter – counter-screen for tau fibril formation inhibitors; tau K18 P301L Alexa594 fluorescence, heparin fibrillization; Potency, µM (top dose mostly 57.7 µM), for inactives: at the highest dose activity change, negative = decrease; hit rate 0.93% among 280,000; note: nearly all actives have a fitted effect of over 55% in size
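Human K18 P301L tau (15 uM unlabeled plus 0.24 uM Alexa 594-labeled, final) in 100 mM sodium acetate pH 7 was mixed with compound and 20 uM heparin and incubated 6 hr at 37 C.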
VDR inhibitor – blocks the human vitamin D receptor | P11473 | VDR-SRC2-3 peptide fluorescence polarization, 2 h | Potency, µM, inactives show max response, negative = inhibition, hits mostly inhibitors | hit rate 0.93% among 400,000
Target sequence (P11473 whole entry, looked up): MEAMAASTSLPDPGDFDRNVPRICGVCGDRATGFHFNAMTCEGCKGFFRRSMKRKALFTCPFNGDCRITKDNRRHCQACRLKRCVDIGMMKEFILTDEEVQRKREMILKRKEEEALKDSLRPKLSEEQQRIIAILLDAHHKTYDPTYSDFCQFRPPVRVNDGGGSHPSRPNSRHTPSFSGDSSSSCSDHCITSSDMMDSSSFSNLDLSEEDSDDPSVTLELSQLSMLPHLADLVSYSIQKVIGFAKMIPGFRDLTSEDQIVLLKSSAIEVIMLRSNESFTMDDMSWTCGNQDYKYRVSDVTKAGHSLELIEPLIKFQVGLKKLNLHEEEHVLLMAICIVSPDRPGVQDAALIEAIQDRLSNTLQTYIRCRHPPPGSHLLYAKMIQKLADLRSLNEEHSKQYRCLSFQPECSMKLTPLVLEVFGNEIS
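Inhibition of the VDR/SRC2-3 peptide interaction is quantified by fluorescence polarization. Compounds (23 nl, pintool) incubate with the reagents for 2 hours at ambient room temperature.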
Tau fibril ThT – tau fibrillization inhibition (ThT binding); P10636; recombinant tau K18 P301L (four-repeat tau fragment), heparin-induced fibrillization, ThT fluorescence; Potency, µM (titrated, usually from 57.4 µM), for the others: top-dose activity, negative = inhibition, hits mostly inhibitors; hit rate 2.1% among 270,000; AID 1460; note: nearly all actives have a fitted effect of over 55% in size
Target sequence (P10636 561-689 P618L limits assumed): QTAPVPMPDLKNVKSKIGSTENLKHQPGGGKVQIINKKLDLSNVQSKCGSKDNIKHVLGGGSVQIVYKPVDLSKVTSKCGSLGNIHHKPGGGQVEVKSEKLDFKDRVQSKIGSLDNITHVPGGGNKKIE
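Tau K18 P301L fragment (15 uM unlabeled plus 0.24 uM Alexa 594-labeled) in 100 mM sodium acetate pH 7 with compound, fibrillization induced by 20 uM heparin for 6 hr at 37 C. Thioflavin T (30 uM) added, fluorescence read after 1 hr (ex 450, em 510 nm).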
Tau FP inhib – inhibitors of human tau fibril formation; Potency, µM (doses to about 57.7 µM), without a hit: at the top dose activity, negative = inhibition, usual class: inhibitors; K18 P301L tau heparin fibrillization, Alexa594 FP, 6 h; P10636; hit rate 0.39% among 280,000; note: nearly all actives have a fitted effect of over 55% in size
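Read-out: fluorescence polarization of Alexa 594-labeled tau (0.24 uM), 555 nm excitation, 632 nm emission. Mixtures held 15 uM unlabeled K18 P301L, compound and 20 uM heparin, pH 7 acetate buffer, incubated 6 hr at 37 C.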
Numbers without * were called inactive; [ ] = dose if it differs, or a comment. Shown are actives, neighbours in structure and some others; about 6% of the full set was active somewhere. Calls come from the whole dose curve; as a rule, active = well fitted curve in the direction sought with a large enough effect; inconclusive = small, poorly fitted or top-dose-only effect, or another doubt; inactive = no such curve, though single readings can be large; an effect the other way counts as inactive or inconclusive. Unless noted, % is set by controls: 0 for no effect and ±100 for the full control effect; potency is the fitted concentration of half-maximal effect.

What do the screens show for `COc1ccccc1NCC(=O)c1ccc(C)c(C)c1`?
Sfp PPTase inh: -17.3%; PLK1 PBD inh: -14.5%; VDR inhibitor: -8.5%

Results for CC(C)CC(NC(=O)C(COCc1ccccc1)NC(=O)OC(C)(C)C)C(=O)NN (centres undefined) ?
Sfp PPTase inh: 12.8%; PLK1 PBD inh: 26.7µM*; Tau fluor counter: 0.6%; VDR inhibitor: -21.5%; Tau fibril ThT: -8.2%; Tau FP inhib: 8.7%

What do the screens show for `Cc1ccc(OCC(=O)Nc2ccc3nc(SCC(N)=O)sc3c2)cc1`?
Tau fluor counter: -10.4%; VDR inhibitor: 7.2%; Tau fibril ThT: -11.4%; Tau FP inhib: -7.7%

Results for O=C(Nc1cc(Sc2ccccn2)cc([N+](=O)[O-])c1)c1ccc(Cl)cc1 ?
Sfp PPTase inh: 4.0%; PLK1 PBD inh: -6.5%; Tau fluor counter: 10µM*[quencher]; VDR inhibitor: 3.0%; Tau fibril ThT: -13.6%; Tau FP inhib: -8.6%

What do the screens show for `O=C(/C=C/Nc1ccc(Nc2ccccc2)cc1)c1cccs1`?
Sfp PPTase inh: 5.8%; PLK1 PBD inh: 14.7%; Tau fluor counter: 7.94µM*[quencher]; VDR inhibitor: 10.0%; Tau fibril ThT: 1.26µM*; Tau FP inhib: inconclusive

Results for CCC(CC)NC(=O)c1cccc([N+](=O)[O-])c1C ?
Sfp PPTase inh: 14.5%; PLK1 PBD inh: 6.6%; Tau fluor counter: 13.5%; VDR inhibitor: -2.2%; Tau fibril ThT: 13.0%; Tau FP inhib: 4.8%

Results for Cc1[nH]n(-c2ccccc2)c(=O)c1C(c1ccccc1[N+](=O)[O-])C(C#N)C#N (centres undefined) ?
Sfp PPTase inh: 5.4%; PLK1 PBD inh: 29.9µM*; VDR inhibitor: 89.1µM*

Results for COc1ccc(N2CCN(CC(=O)Nc3cc(C)on3)CC2)cc1 ?
Sfp PPTase inh: 50.1µM*; PLK1 PBD inh: -7.7%; Tau fluor counter: -1.3%; VDR inhibitor: 4.2%; Tau fibril ThT: -10.9%; Tau FP inhib: 3.2%

Results for O=C1C2=CC[C@@H]3C(=O)N(c4ccc(F)cc4F)C(=O)[C@H]3[C@H]2[C@H](O)[C@H]2O[C@H]12 ?
Sfp PPTase inh: -10.1%; Tau fluor counter: -18.7%[11.6 µM]; Tau fibril ThT: 4.47µM*; Tau FP inhib: inconclusive

What do the screens show for `O=C(Cc1ccccc1)NO`?
Sfp PPTase inh: 23.6%; Tau fluor counter: -8.5%; VDR inhibitor: -2.2%; Tau fibril ThT: -7.4%; Tau FP inhib: 7.8%

What do the screens show for `CCN(CC)S(=O)(=O)c1cc([N+](=O)[O-])ccc1NNC(=O)Nc1ccccc1OC`?
Sfp PPTase inh: 50.1µM*; PLK1 PBD inh: -23.6%; Tau fluor counter: inconclusive; VDR inhibitor: 0.1%; Tau fibril ThT: inconclusive; Tau FP inhib: -1.0%

How did O=C(NC1CCCCC1)c1cnn2c1NC(=C1CC1)C=C2C(F)F do in these assays?
VDR inhibitor: 6.7%

What do the screens show for `CN(C)C(=O)c1cn(CCC#N)nc1-c1ccc2ccccc2c1`?
Sfp PPTase inh: 12.2%; PLK1 PBD inh: -14.4%; VDR inhibitor: -8.4%

What do the screens show for `O=C(CSc1nc2ccccc2s1)Nc1cc(S(=O)(=O)N2CCOCC2)ccc1O`?
Sfp PPTase inh: -15.6%; PLK1 PBD inh: 10.6µM*; Tau fluor counter: 2.1%; VDR inhibitor: inconclusive; Tau fibril ThT: 0.7%; Tau FP inhib: 7.2%

What do the screens show for `C=CCn1c(C)cc(-c2csc(N)n2)c1C`?
Sfp PPTase inh: 39.8µM*; PLK1 PBD inh: inconclusive; Tau fluor counter: inconclusive; VDR inhibitor: 40.6%; Tau fibril ThT: 15.8µM*; Tau FP inhib: inconclusive

How did CCc1cc2c(-c3ccccc3)cc(=O)oc2c2c1OCN(Cc1ccc(F)cc1)C2 do in these assays?
Tau fluor counter: inconclusive; VDR inhibitor: -0.3%; Tau fibril ThT: inconclusive; Tau FP inhib: 18.1%

How did N#CC(C#N)=C1C=CC=CN1/C(=C\c1ccco1)C(=O)c1ccc(Br)cc1 do in these assays?
Sfp PPTase inh: 8.91µM*; PLK1 PBD inh: 2.99µM*; Tau fluor counter: -27.7%; VDR inhibitor: 10µM*; Tau fibril ThT: 11.2µM*; Tau FP inhib: inconclusive

How did O=C(Nc1cccc(Cl)c1)c1ccccc1NC(=O)C1CCCCC1C(=O)O (centres undefined) do in these assays?
Sfp PPTase inh: 10.1%; PLK1 PBD inh: -14.0%; VDR inhibitor: -0.1%

How did Cc1cc(/C=N/n2cnnc2)c(C)n1-c1ccc(Cl)cc1 do in these assays?
Sfp PPTase inh: -8.8%; PLK1 PBD inh: -9.6%; Tau fluor counter: 2.1%; VDR inhibitor: inconclusive; Tau fibril ThT: -2.8%; Tau FP inhib: inconclusive
